BL2 CD40 inh – inhibitors of CD40-induced NF-kB signaling, primary screen, BL2 cells, luciferase reporter, single point; CD40L-induced, 4 h; inhibition, % at 10 µM; hit rate 0.94% among 83,000;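 active means mean inhibition of at least 50% with a set share of replicates also reaching that level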
Each line names hits and unclear results; the compound was inactive in the other large screens; [ ] = another dose, or the depositor's remark. The full list was thinned out, with hits kept by preference.

CN(C)C(=O)c1ccc(-c2ccc3c(c2)[C@@H]2[C@@H](CCN2C(=O)C2CCCCC2)[C@H](CO)N3C)cc1	none
C[C@H]1CN([C@@H](C)CO)C(=O)c2ccccc2-c2ccccc2CO[C@H]1CN(C)C(=O)c1ccncc1	none
O=C(C[C@H]1C[C@@H]2c3cc(NC(=O)c4cccnc4)ccc3O[C@@H]2[C@@H](CO)O1)NC1CCCC1	none
C[C@@H]1CCCCO[C@H](CN(C)CC2CCCCC2)[C@H](C)CN([C@@H](C)CO)C(=O)c2cc(NC(=O)Nc3ccc(C(F)(F)F)cc3)ccc2O1	BL2 CD40 inh 55.0[25 µM]
COc1ccc(-c2ccc3c(c2)[C@H]2[C@H](CCN2C(=O)C2CC2)[C@H](CO)N3C)cc1	none
C[C@H](O)C#Cc1ccc([C@@H]2[C@H]3CN(S(=O)(=O)Cc4ccccc4)CCCCN3[C@H]2CO)cc1	none
O=C(C1CCCC1)N1CC(=O)N2[C@H](C1)[C@H](c1ccc(C#CCc3ccccc3)cc1)[C@@H]2CO	none
N#C[C@@H]1[C@H](c2ccc(C#Cc3ccccc3F)cc2)[C@@H](CO)N1C(=O)c1cccnc1	BL2 CD40 inh 77.7[25 µM]
COC(=O)C1CC(=O)N(Cc2ccccc2)C1 (stereo not given)	none
Cc1cc(C(=O)COC(=O)c2n[nH]c(=O)c3ccccc23)c(C)n1C(C)C	none
O=C(COc1ccc2c(c1)CCC2)Nc1ccccn1	BL2 CD40 inh 90
O=C(C1CCCCC1)N1[C@@H](CO)[C@@H]2c3ccccc3N(S(=O)(=O)c3ccccc3)C[C@@H]21	none
CN(C)CC(=O)N[C@@H]1CC[C@H](CCn2cc(C3CCCC3)nn2)O[C@@H]1CO	none
O=C(C[C@H]1C[C@@H]2c3cc(NC(=O)C4CCC4)ccc3O[C@@H]2[C@@H](CO)O1)NCc1ccccn1	none
COc1ccc(OC)c(-c2oc3ccccc3c(=O)c2O)c1	none
O=C(O/N=C(\c1ccccc1)c1ccccn1)c1cccc2ccccc12	none
CC(C)CCCCCCCCCCCCC(=O)NCC(=O)NC1C(O)C(O)C(Nc2ncnc3nc[nH]c23)OC1C(O)CO (stereo not given)	BL2 CD40 inh 104.1
C[C@@H]1CCCCO[C@@H](CN(C)CC2CCCCC2)[C@H](C)CN([C@@H](C)CO)C(=O)c2cc(NC(=O)Nc3ccc(C(F)(F)F)cc3)ccc2O1	none
O=C(O)[C@@H]1[C@@H](CO)[C@@H]2Cn3c(ccc(-c4cncnc4)c3=O)[C@@H]2N1C(=O)C1CCC1	none
O=C(Nc1ccc(F)cc1)N1CCCCN2[C@H](CO)[C@@H](c3ccc(C#Cc4ccccc4)cc3)[C@H]2C1	none
O=C1c2ccccc2-c2c1c1ccccc1c(=O)n2CCO	none
OCc1ccc(O)c2ncccc12	none
CCCNC(=O)N1[C@H](C#N)[C@@H](c2ccc(-c3ccc(C(=O)N(C)C)cc3)cc2)[C@@H]1CO	none
CO[C@@H](C(=O)N(C)C[C@H]1OCc2ccccc2-c2c(n(C)c3ccccc23)C(=O)N([C@H](C)CO)C[C@@H]1C)c1ccccc1	none
CO[C@H](CN(C)Cc1ccc2c(c1)OCO2)[C@@H](C)CN(C(=O)Nc1ccc(F)cc1)[C@H](C)CO	none
CO[C@@H]1CN(C)C(=O)c2ccc(NC(=O)Nc3ccccc3F)cc2OC[C@H](C)N(CC2CC2)C[C@@H]1C	none
O=C(C[C@H]1CC[C@H](NC(=O)Nc2cc(F)ccc2F)[C@@H](CO)O1)NCc1ccccn1	none
O=C(c1ccccn1)N1C[C@H]2[C@@H](c3ccccc31)[C@H](CO)N2C(=O)Cc1ccccc1	none
CN(C)C(=O)c1cccc(-c2cnc3c(NC=O)cc(-c4cccc(C(F)(F)F)c4)cn23)c1	BL2 CD40 inh 65.4
C[C@H](CO)N1C[C@H](C)[C@H](CN(C)Cc2ccc(C(F)(F)F)cc2)Oc2c(NC(=O)c3nc4ccccc4s3)cccc2C1=O	none
O=C(c1ccc(F)cc1)N1[C@@H](CO)[C@@H]2c3ccccc3NC[C@@H]21	none
C[C@H]1CN([C@@H](C)CO)C(=O)c2ccccc2-c2ccccc2CO[C@@H]1CN(C)C(=O)c1cc(Cl)cc(Cl)c1	none
CC(=O)Nc1ccc2c(c1)C(=O)N(C)C[C@H](C)[C@@H](CN(C)S(C)(=O)=O)O2	none
O=C(C1CCOCC1)N1CC(=O)N2[C@H](CO)[C@H](c3ccc(C#CCc4ccccc4)cc3)[C@@H]2C1	none
N#C[C@@H]1[C@@H](c2ccc(/C=C/c3ccccc3)cc2)[C@@H](CO)N1C(=O)C1CCC1	none
N#Cc1c(NCCCO)nc(NCc2ccccc2)c2c1CCN(Cc1ccccc1)C2	none
CC(S(=O)(=O)c1ccccc1)S(=O)(=O)c1ccccc1	none
O=C(C1CCC1)N1CC(=O)N2[C@H](CO)[C@H](c3ccc(C#CCc4ccccc4)cc3)[C@H]2C1	BL2 CD40 inh 70.6
Cc1cccc(NC(=O)COc2ccc3c(c2)CCC3)n1	none
CC(C)NC(=O)N1[C@H](CO)[C@@H](c2ccccc2-c2ccc(F)cc2)[C@@H]1C#N	none
COCC#Cc1ccc([C@H]2[C@H](CO)N3C(=O)CN(C(=O)C4CCCCC4)C[C@@H]23)cc1	none
CN1c2ccc(-c3cccc(F)c3)cc2[C@H]2[C@H](CCN2C(=O)C2CCC2)[C@H]1CO	none
O=C(c1cccc(F)c1)N1C[C@@H]2[C@H](c3ccccc31)[C@@H](CO)N2C(=O)C1CC1	none
N#C[C@H]1[C@@H](c2ccc(C#Cc3cccc(F)c3)cc2)[C@@H](CO)N1C(=O)C1CCCC1	none
CC(=O)Cn1c(CN2CCCC2)nc2ccccc2c1=O	none
CCCn1c(NC(=O)c2cccc(S(=O)(=O)N3CCCC3)c2)nc2ccccc21	BL2 CD40 inh 90
N#C[C@H]1[C@@H](c2ccc(C#Cc3ccccc3F)cc2)[C@@H](CO)N1C(=O)C1CCC1	none
CC(C)(C)OC(=O)CC(S(=O)(=O)c1ccccc1)S(=O)(=O)c1ccccc1	BL2 CD40 inh 67
CC1=C(SCCO)C(=O)c2ccccc2C1=O	BL2 CD40 inh 91[25 µM]
O=C(Nc1ccc(F)cc1)N1CCCCN2[C@@H](CO)[C@@H](c3ccc(C#Cc4ccccc4)cc3)[C@@H]2C1	BL2 CD40 inh 63
CCOC(=O)c1c(C)c(C(=O)N2CCN(c3ccccc3)CC2)c(C)n1C	none
CCOC(=O)c1c(SCCN2CCCCC2)n(-c2ccccc2)c(=S)n(-c2ccccc2)c1=O	BL2 CD40 inh 95
O=C(C[C@H]1C[C@@H]2c3cc(NC(=O)C4CCOCC4)ccc3O[C@@H]2[C@@H](CO)O1)NCc1cc(F)ccc1F	none
CCCNC(=O)N1[C@H](CO)[C@@H](c2ccc(C3=CCCCC3)cc2)[C@@H]1C#N	none
CC(C)(C)[S@@](=O)N1Cc2cc(C(=O)NCC(F)(F)F)nc(-c3cccc(-c4cccc(F)c4)c3)c2[C@H]1CCO	none
Cc1cc(C(=O)CSc2nnc(N)s2)c(C)n1Cc1ccco1	none
CC(C)(C)[S@](=O)N1Cc2cc(C(=O)NCC(F)(F)F)nc(-c3cccc(-c4cccc(F)c4)c3)c2[C@@H]1CCO	BL2 CD40 inh 80[25 µM]
C[C@H]1CN([C@@H](C)CO)C(=O)c2cccc(NS(=O)(=O)c3ccc(Cl)cc3)c2O[C@H]1CN(C)C(=O)Nc1ccc2c(c1)OCO2	none
C/C=C/c1ccc([C@@H]2[C@@H](CO)N3C(=O)CN(S(=O)(=O)c4ccccc4)C[C@H]23)cc1	none
C[C@H]1CN([C@@H](C)CO)C(=O)c2ccccc2-c2ccccc2CO[C@@H]1CN(C)C(=O)c1ccccc1	none
COC(=O)CN1C(=S)N(c2ccc(F)cc2)C(=O)C1CC(=O)Nc1ccccc1 (stereo not given)	none
CC(=O)Nc1cccc2c1O[C@H](CN(C)S(C)(=O)=O)[C@@H](C)CN(C)C2=O	none
CC(C)NC(=O)Nc1cccc2c1O[C@@H](CN(C)S(C)(=O)=O)[C@@H](C)CN(C)C2=O	none
CN(C)c1ccc(C=c2c3cc(O)ccc3n3c2cc(-c2ccccc2)[n+]3C)cc1	BL2 CD40 inh 80
COc1ccc(C=C(C(=O)c2ccccc2)C(=O)c2ccccc2)cc1	none
c1ccc2c(c1)Sc1ccccc1-n1cnnc1-2	none
COc1ccc(S(=O)(=O)N2C[C@H](O)COC[C@H]3O[C@H](CC(=O)N[C@H]4CCN(Cc5ccccc5)C4)CC[C@@H]32)cc1	none
CC[C@@H]1C/C=C\CCNC(=O)C[C@H](c2ccccc2)C(=O)N1	none
